Only some compounds are listed: those with a hit (about 20% of all), similar ones and a draw of the others.
Shiga inhibitor: Shiga toxin inhibition; 9.2% of 290,000 active; Vero cells, Shiga toxin protein synthesis inhibition reporter; inhibition, % at 38.7 µM; in the data active = inhibition mostly above about 28%, no sharp cut-off; inactive = mostly below about 43%; note: 0% is about no effect
HCMV antiviral: inhibitors of human cytomegalovirus. activity change, negative = inhibition, % at 57.5 µM. HFF cells, HCMV-luciferase reporter, 72 h; stronger effect = lower value. 4.5% of 410,000 active; in the data active = activity change below about -60%; inconclusive = no clear call, values can overlap the other calls; inactive = above about -39%; note: % is set by controls: 0 for no effect and ±100 for the full control effect
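Compounds were evaluated in HFFs infected with an HCMV luciferase reporter virus (MOI 1 PFU/cell). Luciferase in lysates collected 72 h post infection served as the replication measure.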
Pf growth 48h: P. falciparum growth inhibition at 48 hours (one generation). P. falciparum luciferase growth in erythrocytes, 48 h. Potency, µM (top dose mostly 28.7 µM), for the others: at the top dose activity change, negative = inhibition, usual class: inhibitors. 5.9% of 310,000 active; note: potency is the fitted concentration of half-maximal effect; % is set by controls: 0 for no effect and ±100 for the full control effect
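Read-out is firefly luciferase luminescence from an integrated reporter in P. falciparum, so falling signal marks reduced parasite growth. Infected erythrocytes were at 2% hematocrit and 0.1% parasitemia (final) in Albumax-supplemented RPMI 1640.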
Pf growth 96h: P. falciparum growth inhibition at 96 hour, primary screen for plastid delayed-death inhibitors | P. falciparum luciferase reporter growth, 96 h | Potency, µM (series often up to 28.7 µM), inactives show at the highest dose activity change, negative = inhibition, actives largely listed as inhibitors | 6.9% of 320,000 active; note: potency is the fitted concentration of half-maximal effect; % is set by controls: 0 for no effect and ±100 for the full control effect
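96 h incubation, 37 C, 5% CO2, of luciferase-reporter P. falciparum-infected RBCs (2% hematocrit, 0.05% parasitemia final) with test compounds; endpoint luminescence.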
Cycloheximide cs: counter-screen for Shiga toxin inhibitors: cycloheximide protein synthesis inhibition. cell reporter, cycloheximide protein synthesis inhibition counterscreen. max response, %. 12% of 300,000 active. AID 2314; in the data active = max response mostly above about 13%, no sharp cut-off; inactive = mostly below about 14%; note: read at 38.3 µM for the half of the compounds with a filed dose; 0% is about no effect
Active calls of the source: *; ? = inconclusive; . = no result shown; [ ] = another dose, or the depositor's remark. Unless noted, calls come from the whole dose curve; as a rule, active = well fitted inhibition curve with a large enough effect; inconclusive = small, poorly fitted or top-dose-only effect, or another doubt; inactive = no such curve, though single readings can be large or run the other way.

SMILES	Shiga inhibitor	HCMV antiviral	Pf growth 48h	Pf growth 96h	Cycloheximide cs
CNS(=O)(=O)c1cn(CC(=O)NCc2cccc(OC)c2)cc1S(=O)(=O)NC	-10	.	22%	-21%	-4
N#CC(C#N)=C1C=CC=CN1/C(=C\c1ccco1)C(=O)c1ccc(-c2ccccc2)cc1	-10	-101*	?	?	11
CC(C)(C)S(=O)(=O)c1cnc2c(-c3ccc(F)cc3)cnn2c1N	18	49	-7%	-3%	2
CN(C(=O)c1oc(=O)c2ccccc2c1-c1ccccc1)c1cccc(Cl)c1	.	-20	.	.	.
Cn1ccc(NC(=O)Nc2ccc(Cl)cc2Cl)n1	22*	13	84%	?	51*
C/C(CC(=O)Nc1ccc(Cl)cc1Cl)=N\NC(=O)c1ccco1	116*	?	22%	18%	37*
O=C(NCCCCc1ccccc1)c1ccccc1Cl	58*	6	49%	67%	24*
COc1ccccc1CNC(=O)CSc1nc(-c2ccccc2)cn1N	17	42	0%	.	6
COc1ccccc1CNC(=O)C1CCN(S(=O)(=O)c2ccc3c(c2)NC(=O)CO3)CC1	-2	27	-12%	10µM*	-1
CCCCc1ccc(-c2ccc(Br)cc2O)nc1	86*	29	.	297%	49*
Cc1nn(-c2ccccc2)c(Cl)c1/C=N/NC(=O)c1cccnc1	27	-2	5%	?	33*
Cc1ccccc1C(=O)Nc1nc(-c2ccc(Br)cc2)ns1	.	-95*	.	.	.
N=C1C(c2nc3ccccc3c(=O)[nH]2)=C(O)CN1CCO	-17	-12	.	16%	11
CCn1cnc2c1c(=O)n(CC(=O)NN)c(=O)n2Cc1ccccc1	-8	-12	.	?	-2
CCOC(=O)CCC(NC(=O)CC(=O)NC(CCC(=O)OCC)C(=O)OCC)C(=O)OCC (configuration not stated)	-1	-96*	21%	32%	-1
Cc1cc(=O)[nH]c(Nc2ccc(Cl)cc2)n1	-2	24	-1%	-7%	3
Cc1cc(Cl)ccc1NC(=O)CN1CCCC1	-4	6	-8%	-29%	3
CC1=CC(=O)CC(C)(C)[C@@]1(O)/C=C/[C@@H](C)O[C@@H]1O[C@H](CO)[C@@H](O)[C@H](O)[C@H]1O	.	18	.	.	.
CCc1ccccc1NC(=O)CSc1nc2n[nH]c(C)c2c(=N)n1-c1cccc(OC)c1	6	3	13µM*	.	1
O=C(NN=C1C2CC3CC1CC(Cl)(C3)C2)c1cccs1	35	-38	194%	17%	45*
O=C(O)c1cc(O)c2c(c1)[C@H]([C@H]1c3cc(C(=O)O)cc(O)c3C(=O)c3c(O[C@@H]4O[C@H](CO)[C@@H](O)[C@H](O)[C@H]4O)cccc31)c1cccc(OC3O[C@H](CO)[C@@H](O)[C@H](O)[C@H]3O)c1C2=O (some centres not stated)	.	-101*	3%	86%	.
CCOc1ccc(S(=O)(=O)Nc2cccc(-c3ccc(N4CCCC4)nn3)c2)cc1	.	29	.	.	.
CCOc1ccc(/C=C/C(=O)NC2CCCCC2)cc1	.	73	21%	?	18*
O=C1NC(c2cccc(Br)c2)=N/C1=C\c1ccco1	86*	-22	42%	82%	70*
Nc1cc(OC(=O)c2cccs2)nn1S(=O)(=O)c1ccccc1	3	23	4%	?	1
SMILES	Shiga inhibitor	HCMV antiviral	Pf growth 48h	Pf growth 96h	Cycloheximide cs
CCC1CN(C(=O)N2CCC(C(=O)NCc3ccco3)CC2)c2ccccc2O1 (configuration not stated)	-7	-5	-2%	12µM*	-11
Cc1cccc(C)c1N(CC(O)Cn1c2ccccc2c2ccccc21)S(C)(=O)=O (configuration not stated)	23	-33	?	.	-2
CNC(=O)C1CCC(Cn2c(=O)c3sccc3n(CC(=O)Nc3ccc(C)cc3C)c2=O)CC1 (configuration not stated)	.	-5	.	.	.
CCOc1ccccc1C(C(=O)NC1CCCC1)N(C(=O)c1csnn1)C1CC1 (configuration not stated)	-9	7	-11%	-6%	-2
CCn1c(=NC(=O)c2ccc(S(=O)(=O)N3CCCC3)cc2)sc2cc(Br)ccc21	.	-18	.	.	.
CC1CN(c2ccc(NS(=O)(=O)c3ccccc3)cc2C(=O)O)CC(C)O1 (configuration not stated)	-5	-25	0%	1%	1
O=[N+]([O-])c1cccc(/C=N/Nc2cc(N3CCOCC3)ncn2)c1	-2	-29	.	?	-3
CCn1cnc2cc(NCc3ccc(N(C)C)cc3)ccc21	154*	?	96%	5%	52*
CCn1c(C)nc([N+](=O)[O-])c1C(=O)O	-12	0	16%	-24%	10
CCOC(=O)C1=c2s/c(=C\c3ccncc3)c(=O)n2C(N)=C(C(=O)OC)C1c1ccncc1 (configuration not stated)	-14	?	-7%	6%	0
CC(=O)Nc1cccc(-c2ccnc3c2CC(C(=O)NCCN(C)C)O3)c1 (configuration not stated)	.	21	.	.	.
Cn1c(=O)[nH]c(=O)c2c1nc(SCCCO)n2CCCc1ccccc1	-15	42	0%	96%	-5
COc1ccc(C(=O)N2CCc3ccc(NC(=O)c4ccccn4)cc3C2)cc1F	56*	-89*	?	-11%	42*
COc1ccc(NC(=O)c2cccc(S(=O)(=O)N3CCc4ccccc43)c2)cn1	22	?	?	12µM*	1
Cc1nnc(Sc2nc3ccccc3o2)c2ccccc12	107	69	-25%	.	26*
COc1cccc(N2CCN(c3ncnc4onc(-c5ccc(Cl)cc5)c34)CC2)c1	.	23	.	.	.
C/C(NC(=O)c1ccccc1F)=C1\C(=O)C[C@@H]2[C@H]1C2(C)C	35	8	-4%	.	14*
Cc1ccc(C)c(/C=C/C(=O)c2ccccc(=O)c2O)c1	52*	-101*	4.1µM*	1.5µM*	111*
COc1ccccc1N1CCN(C(=O)c2cc(-c3ccc(C)cc3)on2)CC1	55*	10	15%	.	19*
CC(C)(C)[C@H]1COC(=O)CCC/C=C/C[C@H](CC(=O)NCCO)C(=O)N1	.	-5	.	.	.
COC(=O)c1cc(S(=O)(=O)N2CCCCC2)ccc1N1CCOCC1	.	-15	?	-12%	.
CC1(C)NC(=O)N(CCCOc2ccc3c(c2)CCC3)C1=O	59*	4	42%	.	34*
CCc1ccccc1NC(=O)Cn1nnc(C(=O)NCc2ccccc2Cl)c1N	.	-2	.	.	.
Cc1ccc(C)c(CNC(=O)Nc2ccccc2)c1	74*	16	117%	136%	30*
